Laboratory results from PubChem BioAssay (Tox21).
Records with an inconclusive call do not appear. Calls of active or inactive are those of the source. The call rests on the fitted dose curve; in most records, active means well fitted curve in the direction sought with a large enough effect in the repeat runs; inconclusive means weak or mixed curves; inactive means no such curve, though single readings can be large; an effect the other way counts as inactive or inconclusive.

Key:
[1] = A CellTox Green Cytotoxicity Assay to monitor cytotoxicity in HEK293 cells - 40 hour (AID 1224871); further: nearly all actives have a fitted effect of over 45% in size
Outline: (§1)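 HEK293 cells, 600/well, were preincubated 5 hours and then exposed to compounds at 37 C for up to 40 hours. A cell-impermeant cyanine dye staining dead-cell DNA was read by fluorescence at 0, 8, 16, 24, 32 and 40 h time points.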

[2] = qHTS RealTime-Glo MT Cell Viability Assay in HEK293 cells - 16 hour (AID 1224872); further: top concentration of the series differs between compounds; nearly all actives have a fitted effect of over 50% in size
Outline: (§2)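 Nonlytic real-time viability readout: viable cells convert prosubstrate to NanoLuc substrate, giving luminescence proportional to live cell number. HEK293, 600 cells/well, compound added after 5 h, continuous culture at 37 C.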

[3] = qHTS RealTime-Glo MT Cell Viability Assay in HepG2 cells - 8 hour (AID 1224873); further: nearly all actives have a fitted effect of over 55% in size
Outline: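 HepG2 cells mixed with RealTime-Glo MT reagents (NanoLuc plus cell-permeant prosubstrate) were seeded at 600 cells/well, incubated 5 h at 37 C/5% CO2, then pinned with compounds in DMSO; nonlytic luminescence tracked viability during 40 h treatment.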

[4] = qHTS RealTime-Glo MT Cell Viability Assay in HEK293 cells - 40 hour (AID 1224874); conditions: RealTime-Glo luminescence; max response: stronger effect = lower value; further: nearly all actives have a fitted effect of over 50% in size
Outline: (§3)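 600 cells/well were plated with the nonlytic NanoLuc/prosubstrate reagent, pre-incubated 5 h, then given 23 nL of compound in DMSO. Incubation at 37 C for 40 h, with luminescence from viable-cell-reduced substrate read repeatedly from 0 h.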

[5] = A CellTox Green Cytotoxicity Assay to monitor cytotoxicity in HEK293 cells - 24 hour (AID 1224875); further: series mostly up to about 77 µM; nearly all actives have a fitted effect of over 45% in size
Outline: as §1

[6] = A CellTox Green Cytotoxicity Assay to monitor cytotoxicity in HepG2 cells - 16 hour (AID 1224876); further: nearly all actives have a fitted effect of over 45% in size
Outline: (§4)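 HepG2 cells, 600/well, preincubated 5 h with CellTox Green dye, then exposed to Tox21 compounds in DMSO at 37 C for up to 40 h. Dead-cell DNA fluorescence read at the indicated time point.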

[7] = qHTS RealTime-Glo MT Cell Viability Assay in HepG2 cells - 32 hour (AID 1224877); further: nearly all actives have a fitted effect of over 55% in size
Outline: (§5)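 Luminescence read-out: viable HepG2 cells reduce a prosubstrate to a NanoLuc substrate, giving a signal proportional to live cell number. Reads taken at 0, 8, 16, 24, 32 and 40 h of compound exposure at 37 C.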

[8] = A CellTox Green Cytotoxicity Assay to monitor cytotoxicity in HepG2 cells - 24 hour (AID 1224878); further: nearly all actives have a fitted effect of over 45% in size
Outline: as §4

[9] = A CellTox Green Cytotoxicity Assay to monitor cytotoxicity in HepG2 cells - 40 hour (AID 1224879); further: nearly all actives have a fitted effect of over 40% in size
Outline: as §4

[10] = qHTS RealTime-Glo MT Cell Viability Assay in HEK293 cells - 0 hour (AID 1224880)
Outline: as §3

[11] = A CellTox Green Cytotoxicity Assay to monitor cytotoxicity in HEK293 cells - 32 hour (AID 1224881); further: nearly all actives have a fitted effect of over 40% in size
Outline: as §1

[12] = A CellTox Green Cytotoxicity Assay to monitor cytotoxicity in HepG2 cells - 0 hour (AID 1224882); further: nearly all actives have a fitted effect of over 35% in size
Outline: as §4

[13] = A CellTox Green Cytotoxicity Assay to monitor cytotoxicity in HepG2 cells - 32 hour (AID 1224883); further: nearly all actives have a fitted effect of over 50% in size
Outline: as §4

[14] = A CellTox Green Cytotoxicity Assay to monitor cytotoxicity in HEK293 cells - 8 hour (AID 1224884); further: nearly all actives have a fitted effect of over 35% in size
Outline: as §1

[15] = qHTS RealTime-Glo MT Cell Viability Assay in HepG2 cells - 16 hour (AID 1224885); further: nearly all actives have a fitted effect of over 50% in size
Outline: as §5

[16] = qHTS RealTime-Glo MT Cell Viability Assay in HEK293 cells - 24 hour (AID 1224886)
Outline: as §2

[17] = qHTS RealTime-Glo MT Cell Viability Assay in HEK293 cells - 8 hour (AID 1224887)
Outline: as §3

[18] = A CellTox Green Cytotoxicity Assay to monitor cytotoxicity in HEK293 cells - 16 hour (AID 1224888); further: nearly all actives have a fitted effect of over 35% in size
Outline: as §1

[19] = qHTS RealTime-Glo MT Cell Viability Assay in HepG2 cells - 0 hour (AID 1224889); further: nearly all actives have a fitted effect of over 50% in size
Outline: as §5

[20] = A CellTox Green Cytotoxicity Assay to monitor cytotoxicity in HepG2 cells - 8 hour (AID 1224890); further: nearly all actives have a fitted effect of over 45% in size
Outline: as §4
On the % scale 0 is the no-effect control and ±100 the full control effect.

CC(=O)[C@H]1CC[C@H]2[C@@H]3CC[C@H]4C[C@H](O)CC[C@]4(C)[C@H]3C(=O)C[C@]12C
inactive: Potency [1] | Potency [2] | Potency [3] | max response [4] -27.6% | Potency [5] | Potency [6] | Potency [7] | Potency [8] | Potency [9] | outcome [10] | Potency [11] | outcome [12] | Potency [13] | Potency [14] | Potency [15] | Potency [16] | Potency [17] | Potency [18] | Potency [19] | Potency [20]

Clc1ccccc1N1CCNCC1
inactive: Potency [1] | Potency [2] | Potency [3] | max response [4] 7.31% | Potency [5] | Potency [6] | Potency [7] | Potency [8] | Potency [9] | outcome [10] | Potency [11] | outcome [12] | Potency [13] | Potency [14] | Potency [15] | Potency [16] | Potency [17] | Potency [18] | Potency [19] | Potency [20]

CCS(=O)(=O)CCSP(=O)(OC)OC
inactive: Potency [1] | Potency [2] | Potency [3] | max response [4] 10.4% | Potency [5] | Potency [6] | Potency [7] | Potency [8] | Potency [9] | outcome [10] | Potency [11] | outcome [12] | Potency [13] | Potency [14] | Potency [15] | Potency [16] | Potency [17] | Potency [18] | Potency [19] | Potency [20]

COc1cc(OC)nc(NC(=O)NS(=O)(=O)c2ncccc2C(=O)N(C)C)n1
inactive: Potency [1] | Potency [2] | Potency [3] | max response [4] 7.6% | Potency [5] | Potency [6] | Potency [7] | Potency [8] | Potency [9] | outcome [10] | Potency [11] | outcome [12] | Potency [13] | Potency [14] | Potency [15] | Potency [16] | Potency [17] | Potency [18] | Potency [19] | Potency [20]

O=C(NCO)NCO
inactive: Potency [1] | Potency [2] | Potency [3] | max response [4] 2.7% | Potency [5] | Potency [6] | Potency [7] | Potency [8] | Potency [9] | outcome [10] | Potency [11] | outcome [12] | Potency [13] | Potency [14] | Potency [15] | Potency [16] | Potency [17] | Potency [18] | Potency [19] | Potency [20]

COC(=O)c1ccccc1S(=O)(=O)NC(=O)Nc1nc(C)cc(C)n1
inactive: Potency [1] | Potency [2] | Potency [3] | max response [4] 7.64% | Potency [5] | Potency [6] | Potency [7] | Potency [8] | Potency [9] | outcome [10] | Potency [11] | outcome [12] | Potency [13] | Potency [14] | Potency [15] | Potency [16] | Potency [17] | Potency [18] | Potency [19] | Potency [20]

COc1cc(OC)nc(NC(=O)NS(=O)(=O)c2ncccc2OCC(F)(F)F)n1
inactive: Potency [1] | Potency [2] | Potency [3] | max response [4] 0.591% | Potency [5] | Potency [6] | Potency [7] | Potency [8] | Potency [9] | outcome [10] | Potency [11] | outcome [12] | Potency [13] | Potency [14] | Potency [15] | Potency [16] | Potency [17] | Potency [18] | Potency [19] | Potency [20]

C=CC1CC=CCC1 (stereo not drawn)
inactive: Potency [1] | Potency [2] | Potency [3] | max response [4] 3.23% | Potency [5] | Potency [6] | Potency [7] | Potency [8] | Potency [9] | outcome [10] | Potency [11] | outcome [12] | Potency [13] | Potency [14] | Potency [15] | Potency [16] | Potency [17] | Potency [18] | Potency [19] | Potency [20]

CC1CN1P(=O)(N1CC1C)N1CC1C (stereo not drawn)
inactive: Potency [1] | Potency [2] | Potency [3] | max response [4] 6.96% | Potency [5] | Potency [6] | Potency [7] | Potency [8] | Potency [9] | outcome [10] | Potency [11] | outcome [12] | Potency [13] | Potency [14] | Potency [15] | Potency [16] | Potency [17] | Potency [18] | Potency [19] | Potency [20]

COC(=O)c1c(C(F)F)nc(C(F)(F)F)c(C2=NCCS2)c1CC(C)C
inactive: Potency [1] | Potency [2] | Potency [3] | max response [4] -16.3% | Potency [5] | Potency [6] | Potency [7] | Potency [8] | Potency [9] | outcome [10] | Potency [11] | outcome [12] | Potency [13] | Potency [14] | Potency [15] | Potency [16] | Potency [17] | Potency [18] | Potency [19] | Potency [20]

N#CCNCC#N
inactive: Potency [1] | Potency [2] | Potency [3] | max response [4] 3.83% | Potency [5] | Potency [6] | Potency [7] | Potency [8] | Potency [9] | outcome [10] | Potency [11] | outcome [12] | Potency [13] | Potency [14] | Potency [15] | Potency [16] | Potency [17] | Potency [18] | Potency [19] | Potency [20]

CC(=O)Nc1cc([As](=O)(O)O)ccc1O
inactive: Potency [1] | Potency [2] | Potency [3] | max response [4] -9.14% | Potency [5] | Potency [6] | Potency [7] | Potency [8] | Potency [9] | outcome [10] | Potency [11] | outcome [12] | Potency [13] | Potency [14] | Potency [16] | Potency [17] | Potency [18] | Potency [19] | Potency [20]

N#CCCC#N
inactive: Potency [1] | Potency [2] | Potency [3] | max response [4] 17.5% | Potency [5] | Potency [6] | Potency [7] | Potency [8] | Potency [9] | outcome [10] | Potency [11] | outcome [12] | Potency [13] | Potency [14] | Potency [15] | Potency [16] | Potency [18] | Potency [19] | Potency [20]
